According to PubChem BioAssay (EPA / NIEHS):
Records with an inconclusive call do not appear. Activity calls are given as the source filed them. Rule for the calls, unless noted: active = hit-call score of the fitted dose curve at least 0.9, where 1 is the maximum; inconclusive = response in the unintended direction; inactive = score below 0.9.

Tests used:
[1] = Tanguay_ZF_120hpf_SOMI_legacy: (Legacy) Oregon State University Tanguay Lab 120 Hour Post-fertilization zebrafish Assay for Somite Malformation (AID 2283647)
In short: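 Binary somite-defect scoring at 120 hpf, omitted for embryos that died, in wild-type (Tropical 5D) zebrafish with chorion removed by pronase at 4 hpf; static exposure began 6 hpf, single embryos per well, 28C, 0.64% DMSO; fitted positive versus DMSO.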

[2] = Tanguay_ZF_120hpf_PFIN_legacy: (Legacy) Oregon State University Tanguay Lab 120 Hour Post-fertilization zebrafish Assay for Pectoral Fin Malformation (AID 2283648);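 note: each larva judged yes or no for fin defect by brightfield with dead larvae skipped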
In short: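 Pectoral fin malformation was recorded as a binary endpoint at 120 hpf in wild-type Tropical 5D larvae, which had been dechorionated and exposed statically from 6 hpf at 28C in 0.64% DMSO. Dead embryos were excluded.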

[3] = Tanguay_ZF_120hpf_CFIN_legacy: (Legacy) Oregon State University Tanguay Lab 120 Hour Post-fertilization zebrafish Assay for Caudal Fin Malformation (AID 2283649)
In short: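 Binary brightfield scoring of caudal fin defects at 120 hpf after static, light-shielded exposure at 28C from 6 hpf. Tropical 5D embryos, chorion removed with pronase at 4 hpf, final DMSO 0.64%.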

[4] = Tanguay_ZF_120hpf_PIG_legacy: (Legacy) Oregon State University Tanguay Lab 120 Hour Post-fertilization zebrafish Assay for Pigmentation Malformation (AID 2283650)
In short: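 Pigment malformation recorded as a binary call at 120 hpf in zebrafish (Tropical 5D) exposed singly from 6 hpf after pronase dechorionation. Static, sealed, 28C exposure, 0.64% DMSO; mortality excludes scoring; positive-direction fit against DMSO.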

[5] = Tanguay_ZF_120hpf_CIRC_legacy: (Legacy) Oregon State University Tanguay Lab 120 Hour Post-fertilization zebrafish Assay for Circulatory Malformation (AID 2283651)
In short: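 Binary circulatory malformation call at 120 hpf by brightfield imaging of zebrafish larvae; chorion removed at 4 hpf, static exposure from 6 hpf in sealed dark plates at 28C, final DMSO 0.64%; non-mortality endpoints skipped if embryo died.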

[6] = Tanguay_ZF_120hpf_SWIM_legacy: (Legacy) Oregon State University Tanguay Lab 120 Hour Post-fertilization zebrafish Assay for Swim Bladder Malformation (AID 2283654);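 note: swim bladder malformation in each larva scored yes or no under brightfield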
In short: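 Scoring is binary for swim bladder defects at 120 hpf, by brightfield inspection of zebrafish larvae. Embryos were exposed singly from 6 hpf after pronase dechorionation, at 28C with 0.64% DMSO; mortality excluded scoring.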

[7] = Tanguay_ZF_120hpf_TRUN_legacy: (Legacy) Oregon State University Tanguay Lab 120 Hour Post-fertilization zebrafish Assay for Truncated Body (AID 2283655)
In short: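 Binary presence/absence of truncated body is recorded at 120 hpf by brightfield, with non-mortality endpoints skipped after death. Exposure is static from 6 hpf in sealed dark plates at 28C, using dechorionated wild-type zebrafish, 0.64% DMSO.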

[8] = Tanguay_ZF_120hpf_NC_legacy: (Legacy) Oregon State University Tanguay Lab 120 Hour Post-fertilization zebrafish Assay for Notochord and Tail Malformation (AID 2283656)
In short: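 Binary scoring of notochord distortion by brightfield microscopy; embryos dying were not scored. Wild-type Tropical 5D embryos, chorion removed, exposed singly and statically from 6 to 120 hpf, 28C, sealed, 0.64% DMSO.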

[9] = read-out: solute carrier (SLC22A6), SLC22A6 (gene 9356); assay: LTEA_HepaRG_SLC22A6: Life Technologies and Expression Analysis (LTEA) Assay for solute carrier (SLC22A6) using HepaRG (AID 2283653; active = hit-call score of the fitted dose curve at least 0.9, where 1 is the maximum; inactive = score below 0.9); settings: mRNA level, 48 h; actives raise or lower the signal
Description: LTEA_HepaRG is a cell based, multiplexed-readout assay that uses HepaRG, a human liver cell line, with measurements taken at 48 hours after chemical dosing on a 96-well plate.LTEA_HepaRG_SLC22A6 is one of 102 assay component(s) measured in the LTEA HepaRG cell culture assay. It is a marker of NR mediated transport.Data from the assay component LTEA_HepaRG_SLC22A6 was analyzed into 1 endpoint. This assay endpoint, LTEA_HepaRG_SLC22A6, was analyzed with bidirectional fitting relative to DMSO as the negative control and baseline of activity. Using a type of inducible reporter, measures of mRNA induction for gain or loss-of-signal activity can be used to understand regulation of transcription factor activity. To generalize the intended target to other relatable targets, this assay endpoint is annotated to the transporter intended target family, where the subfamily is organic anion transporter.
A total of 1060 chemcials from the ToxCast library were tested in eight-point concentration-response experiments. Cell culture and cytotoxicity assays were conducted at Thermo Fisher Scientific's Custom Services facility (Madison, WI). A single lot of human HepaRG cells (Thermo Fisher Scientific, Frederick, MD) was used for the cell culture experiments. 96-well format collagen type I coated plates of human HepaRG cells were prepared using established methods. Briefly, cryopreserved HepaRG cells were thawed, plated at a density of approximately 100,000 cells/well in HepaRG Thaw, Plate, and General Purpose media (HPRG770, Thermo Fisher Scientific), and incubated for 48 hours. 0.5% DMSO was selected as vehicle control to balance the requisite need of DMSO in HepaRG cultures to maintain differentiation (for example, baseline metabolism, proportions of hepatocytes vs. cholangiocytes), while enabling further hepatic receptor pathway activation (for example, PXR and CAR) in response to chemical exposure. 48 hours after plating, the culture medium was replaced with HepaRG Serum-Free Incudtion Media. Cells were exposed to each test chemical in duplicate and maintained in CO2 incubators for another 48 hours. Chemical plates were thawed to room temperature and 200x concentrations of treatment groups were prepared. 8-point conentration-reponse curves were made with the highest exposure at 100 uM, followed by half-log dilutions, all in 0.5% DMSO. Each test plate contained variouse controls, induction positive controls (1mM phenobarbital), cytotoxicity positive controls ([…] aflatoxin B1), vehicle controls (0.5% DMSO), and total lysis controls (0.5% DMSO). Cell morphology images were taken using an Essen IncuCyte FLR automated microscope, with six 96-well plates imaged in about 24 minutes. Images were captured and exported and JPEG files. Spent culture media was transfered to black-well plates for the LDH assay, and remaining media was sorted at -80 C for later use. Cells were treated with RLT buffer and frozen until shipped for gene expression analysis. Total RNA was isolated from the cell suspension in 75 uL of Buffer RLT (Qiagen, Germantown, MD 20874) by Quintiles/Expression Analysis (Durham, NC) using a custom isolation procedure. Total RNA from each plate well was transferred to a preamplification plate. Fluidigm's 96.96 Dynamic ArrayTM (Fluidigm, Amsterdam, the Netherlands) technology was used for gene expression analyses by quantitative reverse transcription polymerase chain reaction (qRT-PCR, performed by Quintiles/Expression Analysis, Durham, NC)89. Standard TaqManTM Assays (Applied Biosystems/ThermoFisher Scientific, Foster City, CA) were used to assess the expression of 93 genes selected based on their selectivity and sensitivity to important hepatic receptors known to be modulated by environmental chemicals; importance in human hepatocyte functionality; and hepatotoxicity. […]

[10] = read-out: kallikrein-3 (KLK3), KLK3 (gene 354); assay: LTEA_HepaRG_KLK3: Life Technologies and Expression Analysis (LTEA) Assay for kallikrein-3 (KLK3) using HepaRG (AID 2283652; active = hit-call score of the fitted dose curve at least 0.9, where 1 is the maximum; inactive = score below 0.9); settings: mRNA level, 48 h; actives raise or lower the signal
In short: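 KLK3 transcript levels were measured by TaqMan qRT-PCR with normalisation to three housekeeping genes. HepaRG cultures received chemicals for 48 h at up to 100 uM (half-log, 8 points, 0.5% DMSO vehicle), fitted in both directions against DMSO.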

SMILES | outcome [1] | outcome [2] | outcome [3] | outcome [4] | outcome [5] | outcome [6] | outcome [7] | outcome [8] | outcome [9] | outcome [10] | AC50 [1] | AC50 [2] | AC50 [6]
CNC(=O)N(C)c1nnc(C(C)(C)C)s1 | inactive | inactive | inactive | inactive | inactive | inactive | inactive | – | – | – | – | – | –
CS(=O)(=O)c1ccc(C(=O)C2C(=O)CCCC2=O)c([N+](=O)[O-])c1 | inactive | inactive | inactive | inactive | inactive | inactive | inactive | inactive | – | – | – | – | –
CS(=O)(=O)c1cc(C(F)(F)F)ccc1C(=O)c1cnoc1C1CC1 | inactive | inactive | inactive | inactive | inactive | inactive | inactive | – | – | – | – | – | –
O=C1C2CC=CCC2C(=O)N1SC(Cl)(Cl)Cl (stereo not given) | inactive | inactive | inactive | inactive | inactive | inactive | inactive | – | – | – | – | – | –
CCOc1cc(C(C)(C)C)ccc1C1COC(c2c(F)cccc2F)=N1 (stereo not given) | inactive | inactive | inactive | – | – | inactive | inactive | inactive | – | – | – | – | –
COC(=O)NS(=O)(=O)c1ccc(N)cc1 | – | inactive | inactive | inactive | – | inactive | inactive | inactive | – | – | – | – | –
CN=C=S | – | inactive | inactive | inactive | inactive | inactive | inactive | – | inactive | – | – | – | –
C=C(C)CN(CC)c1c([N+](=O)[O-])cc(C(F)(F)F)cc1[N+](=O)[O-] | inactive | inactive | – | inactive | inactive | inactive | inactive | inactive | – | – | – | – | –
CCOc1nc(C(Cl)(Cl)Cl)ns1 | inactive | – | inactive | inactive | – | inactive | inactive | – | – | – | – | – | –
Cc1ccc(N=CN(C)C=Nc2ccc(C)cc2C)c(C)c1 | inactive | inactive | inactive | inactive | – | inactive | inactive | inactive | – | – | – | – | –
C=CCOC(=O)C(C)(C)OC(=O)c1cc(-n2c(=O)cc(C(F)(F)F)n(C)c2=O)ccc1Cl | – | inactive | inactive | inactive | inactive | – | inactive | – | – | – | – | – | –
Clc1nc(Cl)nc(Nc2ccccc2Cl)n1 | – | inactive | inactive | – | inactive | – | inactive | inactive | – | – | – | – | –
Nc1c(Cl)c(Cl)nc(C(=O)O)c1Cl | – | inactive | inactive | inactive | inactive | – | – | inactive | inactive | inactive | – | – | –
CCN(CC)c1nc(C)cc(OP(=S)(OC)OC)n1 | inactive | inactive | inactive | inactive | – | inactive | inactive | inactive | – | – | – | – | –
CCNC(=O)NC(=O)C(C#N)=NOC | – | – | inactive | – | inactive | – | inactive | inactive | – | – | 41.6 µM (active) | 45.6 µM (active) | 53.2 µM (active)
CCOC(=O)C(C)OC(=O)c1cc(Oc2ccc(C(F)(F)F)cc2Cl)ccc1[N+](=O)[O-] (stereo not given) | inactive | inactive | inactive | – | inactive | inactive | inactive | inactive | – | – | – | – | –
COCC(=O)N(c1c(C)cccc1C)C(C)C(=O)OC (stereo not given) | inactive | – | inactive | inactive | inactive | inactive | inactive | – | – | – | – | – | –
CSC(=O)c1c(C(F)F)nc(C(F)(F)F)c(C(=O)SC)c1CC(C)C | inactive | inactive | inactive | – | inactive | inactive | inactive | inactive | – | – | – | – | –
Cc1cnc(C2=NC(C)(C(C)C)C(=O)N2)c(C(=O)O)c1 (stereo not given) | inactive | inactive | – | inactive | inactive | inactive | inactive | inactive | – | – | – | – | –
